Data on eight compounds can be found in PubChem BioAssay (NCI).

Holding throughout (assay): NCI-60 one-dose screen, 48 h (100 = growth as untreated, 0 = no growth, -100 = all killed)
Holding throughout (settings): 10 µM unless noted

In assay [1] the test system is HCT-15 colon.
For assay [2], the system named is HT29 colon.
Assay [3] deals with SNB-75 CNS.
The subject of assay [4] is SNB-19 CNS.
The subject of assay [5] is U251 CNS.
Assay [6] has as its system PC-3 prostate.
Assay [7] deals with SK-MEL-5 melanoma.
Assay [8] relates to UACC-62 melanoma.
In assay [9] the test system is LOX IMVI melanoma.
The test system of assay [10] is SK-MEL-28 melanoma.
Assay [11] concerns SK-MEL-2 melanoma.
In assay [12] the test system is EKVX NSCLC.
Assay [13] concerns SN12C renal.
The subject of assay [14] is UO-31 renal.
In assay [15] the test system is TK-10 renal.
Assay [16] relates to ACHN renal.
Assay [17] relates to CAKI-1 renal.
The subject of assay [18] is CCRF-CEM leukemia.
The test system of assay [19] is MOLT-4 leukemia.

Each structure is given as a SMILES string. Compounds without any hit were thinned out: in the full panel of roughly 83,000, 20% have a hit.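 Cell lines were cultured in 96-well plates, exposed to a single compound concentration, and assessed for percent growth 48 hours later.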 Unmarked numbers belong to inactive results. Active and inactive are the calls of the source. The calls were made as follows: active = growth percent below 10; inactive = the rest.

With `NNC(=O)/C(=C\c1ccc([N+](=O)[O-])cc1)CC(=O)c1ccc(Cl)c(Cl)c1`, the growth is 89.6% in assay [1]; 88.4% in [2]; 63.3% in [3]; 89.6% in [4]; 91.8% in [5]; 79.4% in assay [6]. Besides, the growth in assay [7] is 93.6%; in [8] it was 73.8%; in assay [9], 71.3%; in [10] it was 103%; in assay [11] it was 95.7%; in assay [12], 69.5%. Also, the growth in assay [13] was 88%; in [14] it was 58.6%; in [15] it was 97.5%; in assay [16], 91.1%; in [17], 66.8%; in [18], 80.9%. Also, in assay [19], the growth was 61.4%.
Take `O=C1CCCN1c1cccc2cccnc12`: the growth was 101% in assay [1]; 103% in assay [2]; 83.1% in assay [3]; 91% in [4]; 96.4% in [5]; 107% in assay [6]. In addition, the growth in assay [7] is 99.1%; in assay [8] it was 104%; in assay [9], 95.6%; in assay [10], 113%; in assay [11], 104%; in assay [12] it was 91.5%. Also, the growth in assay [13] was 102%; in assay [14], 81.2%; in [15], 88.5%; in [16], 102%; in assay [17], 91.9%; in assay [18], 107%. Further, the growth in assay [19] was 102%.
On to `CN1CCCC1=Nc1ccccc1`, for which the growth in [1] is 111%; in assay [2], 98.1%; in [3], 80%; in assay [4], 107%; in assay [5], 94.7%; in [6] it was 96.9%. For the same compound, the growth in assay [7] was 104%; in assay [8] it was 91.4%; in [9] it was 96.6%; in assay [10], 96.6%; in assay [11] it was 114%; in [12], 103%. Besides, the growth in assay [13] is 95.5%; in assay [14], 92.2%; in assay [15], 107%; in assay [16] it was 115%; in assay [17] it was 94.6%; in assay [18], 105%. Moreover, the growth in assay [19] was 101%.
As to `CC(C)C1C2=C(NCCN1C(=O)Cc1ccccc1)C(C)(C)N(Cc1ccccc1)C2=O` (configuration not stated), the growth in [1] is 95.4%; in assay [2], 109%; in assay [3], 85.3%; in [4], 96.8%; in [5] it was 103%; in [6], 93.2%. In addition, the growth in assay [7] is 104%; in [8], 92.4%; in [9], 101%; in [10] it was 104%; in assay [11] it was 94.3%; in assay [12], 94.5%. In addition, the growth is 98.5% in assay [13]; 87.3% in [14]; 97.3% in assay [15]; 101% in assay [16]; 84.2% in assay [17]; 111% in assay [18]. In assay [19], the growth is 96.8%.
In the case of `COc1ccc2c(Nc3ccc(NS(C)(=O)=O)cc3)c3ccccc3nc2c1`, the growth in assay [1] is 1.84% (active); in [2] it was -45.4% (active); in [3], -15.8% (active); in assay [4] it was 13.2%; in assay [5], 4.96% (active); in [6] it was 6.89% (active). For the same compound, the growth in assay [7] is -94.6% (active); in assay [8], -65.4% (active); in assay [9] it was -5.18% (active); in [10] it was -13.5% (active); in [11], -70.4% (active); in assay [12], 6.78% (active). Besides, the growth was 10.3% in assay [13]; -41.5% (active) in [14]; 9.37% (active) in [15]; -3.55% (active) in assay [16]; -22.6% (active) in [17]; 11% in assay [18]. Moreover, the growth in assay [19] is 2.19% (active).
For the compound `[O-][n+]1ccccc1CCN(O)CCc1cccc[n+]1[O-]`, the growth in assay [1] is 99.3%; in [2] it was 98.5%; in [3], 85.4%; in [4], 102%; in assay [5], 105%; in [6], 91.8%. For the same compound, the growth is 95.3% in assay [7]; 99% in [8]; 97.9% in [9]; 116% in assay [10]; 92.9% in assay [11]; 99.4% in assay [12]. For the same compound, the growth in [13] is 105%; in assay [14] it was 75.5%; in assay [15], 104%; in assay [16], 95.8%; in assay [17], 94.7%; in assay [18], 99.5%. In addition, in assay [19], the growth was 98%.
Consider `COc1cccc(-c2nc3occn3c2-c2ccnc(NCCCNS(=O)(=O)c3cccc(F)c3)n2)c1`, for which the growth in assay [1] was 83.4%; in assay [2] it was 50.7%; in assay [3] it was 117%; in assay [4], 109%; in assay [5], 111%; in [6], 79.4%. The growth in assay [7] was 48.2%; in [8], 45.2%; in assay [9], 86.5%; in [10], 89.5%; in assay [11], 90.2%; in [12] it was 79.8%. In addition, the growth is 87.7% in assay [13]; 69.8% in assay [14]; 131% in assay [15]; 84.5% in assay [16]; 78.2% in [17]; 81.3% in assay [18]. Besides, in assay [19], the growth was 67.7%.
`N#Cc1ccc(-c2ccc3c(c2)NC(=O)/C3=C\c2ccc[nH]2)cc1`: the growth in assay [1] was 58.3%; in assay [2], 103%; in [3], 57%; in assay [4] it was 99.3%; in assay [5], 103%; in [6] it was 84.7%. Also, the growth is 85.4% in assay [7]; 88.4% in [8]; 97.5% in [9]; 107% in assay [10]; 89.3% in assay [11]; 26.5% in assay [12]. Also, the growth was 95.8% in [13]; 72% in assay [14]; 54.4% in assay [15]; 101% in assay [16]; 82.4% in assay [17]; 103% in assay [18]. For the same compound, the growth in [19] was 109%.
